Most compounds without a hit are left out; they make up all but 19% or so of the library.
HT1080 IDH1KD tx: qHTS for induction of synthetic lethality in tumor cells producing 2HG: qHTS for the HT-1080-IDH1KD cell line | HT-1080 IDH1 knockdown viability, ATP luminescence, 48 h | Potency, µM (titrated, usually from 46.1 µM), most hits filed as cytotoxic | 360,000 compounds, 2% hits
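CellTiter-Glo luminescence after 48 h compound exposure at 37 degrees C of IDH1-knockdown HT-1080 cells in 5% FBS RPMI. %Activity scaled between DMSO wells and cell-free media wells, with curves fitted and assigned curve classes.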
TDP1 cell noCPT: qHTS for Inhibitors of human tyrosyl-DNA phosphodiesterase 1 (TDP1): qHTS in cells in absence of CPT | 420,000 compounds, 15% hits | Potency, µM (highest dose often 46.2 µM), hits mostly inhibitors | AID 686978, 2013 | DT40 Tdp1-/- hTDP1 cells, no CPT, ATP luminescence, 48 h; also: nearly all actives have a fitted effect of over 55% in size
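Growth kinetics read by CellTiter-Glo luminescence after ≥48 hr at 37 °C. Cells: DT40 Tdp1-/- stably carrying human TDP1, 400 per well, compound exposure in the absence of CPT (DMSO vehicle).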
IL-1B inflam inh: qHTS for Inhibitors of Inflammasome Signaling: IL-1-beta AlphaLISA Primary Screen; THP-1 LPS/ATP IL-1B secretion, AlphaLISA, 16 h; stronger effect = lower value; activity change, % at 57.5 µM; 360,000 compounds, 4.7% hits; AID 743279, 2014; in the data active = activity change below about -50%; inconclusive = mostly about -30% to -49%
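THP-1 cells pretreated 1 hr with compounds (up to 57.5 uM final), then stimulated with LPS (250 ng/mL final) plus ATP (1.25 mM final); secreted IL-1B measured by AlphaLISA after 16 hr, decreased signal indicating inhibition.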
DT40 TDP1 CPT: qHTS for Inhibitors of human tyrosyl-DNA phosphodiesterase 1 (TDP1): qHTS in cells in presence of CPT | 420,000 compounds, 12% hits | chicken DT40 Tdp1-/-;hTDP1 cells + 20 nM CPT, ATP luminescence, 48 h | AID 686979, 2013 | Potency, µM (titrated, usually from 46.2 µM), actives largely listed as inhibitors; also: nearly all actives have a fitted effect of over 55% in size
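Chicken DT40 Tdp1-/- cells stably complemented with human TDP1 were seeded at 400 cells/well in medium containing 20 nM camptothecin, exposed to pin-transferred compounds, and grown at 37 °C for at least 48 hr. Viability was read as ATP luminescence.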
HT1080-NT tox: qHTS for induction of synthetic lethality in tumor cells producing 2HG: qHTS for the HT-1080-NT fibrosarcoma cell line | HT-1080-NT fibrosarcoma viability, CellTiter-Glo ATP luminescence, 48 h | Potency, µM (top dose mostly 46.1 µM), usual class: cytotoxic | 360,000 compounds, 1.6% hits;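 also: NT is the 2HG producing partner of a matched IDH1 knockdown line; nearly all actives have a fitted effect of over 55% in size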
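Compounds were tested in concentration-response format on HT-1080-NT cells for 48 hours at 37 degrees C. Cell viability came from CellTiter-Glo luminescence; curves were classified by r2, response magnitude and activity.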
Hits are given with their value; – = inactive; ? = inconclusive; · = no result shown; [ ] = remark or other dose. Unless noted, calls follow the shape of the dose curve; as a rule, active = well fitted curve in the direction sought with a large enough effect; inconclusive = small, poorly fitted or top-dose-only effect, or another doubt; inactive = no such curve, though single readings can be large; an effect the other way counts as inactive or inconclusive.

SMILES	HT1080 IDH1KD tx	TDP1 cell noCPT	IL-1B inflam inh	DT40 TDP1 CPT	HT1080-NT tox
Cc1ccc(C2(O)C(=O)c3ccccc3C2=O)c(O)c1C	–	?	–	?	–
NC(=O)C1CCCN(Cc2ccc3c(c2)CN(Cc2cn[nH]c2-c2ccc(F)cc2)CCO3)C1 (stereo unspecified)	·	–	·	–[9.04 µM]	·
CCC1Nc2ncnc(N3CCN(c4ccccc4)CC3)c2N(Cc2ccc(Br)cc2)C1=O (stereo unspecified)	–	?	?	20.6µM	–
O=C1C2C(C(=O)N1c1ccccc1)N1CCCN1C2c1ccccc1 (stereo unspecified)	–	–	–	–	–
CN1OC[C@@H]2CN(Cc3ccc(Cl)cc3)[C@H](c3ccc(-n4ccnc4)cc3)C[C@@H]21	?	?	–	?	?
COC(=O)[C@@]1(Cc2ccccc2)[C@H]2C(=O)N(C)C(=O)[C@H]2[C@H]2CN=C(SCC3CC3)N21	–	–	–	3.66µM	–
CC1=NNC(=O)C1CCC(=O)N/N=C\c1ccccc1[N+](=O)[O-] (stereo unspecified)	–	–	–	–	–
Clc1ccc(C2=NN(c3ccccc3)C(c3ccco3)C2)cc1 (stereo unspecified)	–	–	–	–	–
COc1ccc(CN2C(=O)C(CC(=O)NCc3ccco3)CC(C(=O)N3CCOCC3)=C2C)cc1 (stereo unspecified)	–	?	–	–	–
S=C(NCc1ccccc1)Nc1cccc2ccccc12	–	18µM	–	18µM	–
CCn1c(N2CCN(C(=O)C34CC5CC(CC(C5)C3)C4)CC2)nc2ccccc21	?	26µM	?	29µM	?
CCNC(=O)CC1C(=O)N(CC)C(=S)N1NC(=O)c1cccnc1 (stereo unspecified)	–	–	–	–	–
O=C(NCCc1ccccc1)Nc1ccc2c(c1)OCO2	–	–	–	–	–
COc1ccc(C(=O)NCc2nnc(SCC(=O)NCc3ccco3)o2)cc1	–	–	–	–	–
COCCCNC(=O)Cc1c(C)c2cc3c(cc2oc1=O)OC(C)(C)CC3	–	26µM	–	26µM	–
CC1=C(C(=O)N2CCOCC2)CC(CC(=O)NCc2cccs2)C(=O)N1Cc1ccccc1 (stereo unspecified)	–	–	–	–	–
O=C(C1COc2ccccc2O1)N1CCN(c2nc3c(F)cccc3s2)CC1 (stereo unspecified)	·	23.1µM	·	?	·
Cc1cc(C(=O)Nc2ccccc2-c2nc(CNC(=O)c3ccc(F)cc3F)c(C)o2)c(C)o1	·	–	·	–[9.04 µM]	·
COc1ccc(C2c3c(n(C)c4ccccc34)C(=O)N2CC(=O)Nc2ccccc2F)cc1 (stereo unspecified)	·	?	·	16µM	·
C[C@H](CO)N1C[C@H](C)[C@@H](CN(C)C(=O)Nc2ccc3c(c2)OCO3)Oc2c(NC(=O)Cc3ccccc3)cccc2C1=O	–	–	–	–	–
CN(C)Cc1nc2c(c(=O)[nH]1)C(C)(C)Cc1ccccc1-2	–	–	–	–	–
Cc1occc1C(=O)N/N=C/C1=C(N2CCOCC2)C(=C/c2ccc(Cl)cc2Cl)/CC1	–	7.31µM	–	5.8µM	–
CCC1=NN(C(=O)c2ccccc2O)C(O)(c2ccccc2)C1 (stereo unspecified)	?	12µM	–	13µM	?
CCOC(=O)c1c(NC(=O)CSc2cn(CCNC(=O)c3ccc(OCC)cc3)c3ccccc23)sc2c1CCC2	·	–	·	–	·
Cc1cc(Cl)ccc1OCC(=O)Nc1c(C(=O)c2ccccc2)oc2ccccc12	·	–	·	–	·
SMILES	HT1080 IDH1KD tx	TDP1 cell noCPT	IL-1B inflam inh	DT40 TDP1 CPT	HT1080-NT tox
C/C(=N/Nc1nc(C)cc(C)n1)c1ccc(Br)cc1	–	?	–	?	–
Cn1c2ccccc2c(=O)c2ccc(Cl)cc21	–	–	–	–	–
COc1ccc(NC(=O)Cn2c3ncccc3c(=O)n2-c2ccc(C)c(C)c2)c(OC)c1	·	–	·	–	·
CC(C)(C)NC(=O)C(c1ccc(-c2ccccc2)cc1)N(C[C@H]1CC[C@@H]([C@@H]2CC[C@H](CO)O2)O1)C(=O)c1ccc(-c2ccccc2)cc1 (stereo partly specified)	?	15µM	-55	?	–
COC(=O)c1[nH]c2cccc(OC)c2c1NC(=O)CCN1CCN(c2ccccc2OC)CC1	?	13µM	–	10µM	–
O=C(c1ccc2c(c1)OCO2)N1CCC2(CC1)Oc1ccc(Cl)cc1C(=O)C21CC(c2ccccc2)=NO1 (stereo unspecified)	–	–	–	–	–
N=c1c2ccccc2nnn1-c1ccc(C(F)(F)F)cc1	–	6.5µM	–	?	–
O=C(CCNC(=O)c1ccco1)Nc1ccc(N2CCOCC2)cc1	–	–	–	–	–
Nc1nc(SCc2ccccc2[N+](=O)[O-])c2ncn(Cc3ccccc3)c2n1	?	?	–	?	?
COC(=O)c1c(SCC(=O)Nc2ccccc2C(F)(F)F)[nH]c2ccc(Cl)cc2c1=O	·	29µM	·	21µM	·
COC(=O)[C@@]12C[C@@H](CC(=O)N3CCCCC3)C(=O)N(CCc3ccc(OC)c(OC)c3)C1=CCC(C)(C)C2	–	?	–	?	–
Cc1nc(N2CCN(c3ccccn3)CC2)c2c(C)c(C(=O)Nc3c(F)cc(F)cc3Br)sc2n1	–	13µM	–	16µM	–
NS(=O)(=O)c1ccc(N/N=C/c2cn(-c3ccccc3)nc2-c2ccccc2)c([N+](=O)[O-])c1	–	12µM	-78	4.1µM	–
CCN1C[C@@H]2[C@@H]3C(=O)N(Cc4ccccc4)C(=O)[C@@H]3[C@](Cc3ccccc3)(C1=O)N2C(=O)c1ccc(Cl)cc1	–	?	–	?	–
CCn1ncc(Br)c1C(=O)Nc1ccn(C23CC4CC(CC(C4)C2)C3)n1	–	13µM	–	21µM	–
Cc1ccc2cc(CNC(C)(C)C)c(=O)[nH]c2c1	–	–	–	–	–
CCCCN(CC)CCCNC(=O)c1ccc(CS(=O)(=O)c2c(Cl)cccc2Cl)o1	–	–	-78	–	–
c1ccc(-c2cn(C[C@H]3CC[C@@H]([C@@H]4CC[C@H](Cn5cc(-c6ccccn6)nn5)O4)O3)nn2)nc1	–	–	–	–	–
